This is part of a sample that, as a whole, favours compounds with a hit. Of some 79,000 tested, about 15% had one in any assay. Unmarked numbers belong to inactive results. Active and inactive are the calls of the source. Rule as the data show it: active = growth inhibition above about 70%; inactive = the rest.
Experiment: NCI Yeast Anticancer Drug Screen. Data for the mlh1 strain (AID 171);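 also: 0% = growth of vehicle-treated control cultures of the same strain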
Settings: S. cerevisiae mlh1 strain growth inhibition, stronger effect = higher value
Procedure: Growth inhibition of yeast strains with defined genetic alterations is measured as a screen for potential anti-cancer activity. Selected strains with alterations in DNA damage repair or cell cycle control were exposed to compounds and growth inhibition was measured relative to vehicle treated controls. The strain used in this assay is mlh1

With `CCN(CCCl)c1cc(CN(C)C)cc(NC(=O)c2ccc(C(=O)Nc3cc(CN(C)C)cc(N(CC)CCCl)c3)cc2)c1` the growth inhibition (at 1.2 µM) was -6%, the growth inhibition (at 3.7 µM) was -6% and the growth inhibition (at 11.0 µM) was -9%. For the same molecule, the growth inhibition (at 33.0 µM) was 28% and the growth inhibition (at 100.0 µM) was 90% (active).
`Cc1ccc2c(c1)C1(C)c3cc(C)ccc3SP1S2` (stereo not given) gave a growth inhibition (at 1.2 µM) of -5%, a growth inhibition (at 3.7 µM) of -22% and a growth inhibition (at 11.0 µM) of -3%. The growth inhibition (at 33.0 µM) was 26% and the growth inhibition (at 100.0 µM) was 39%.
Molecule `COC(=O)c1c(C)ccc2c(O)c3c(cc12)C(=O)c1c2c(cc(O)c1C3=O)C1(C)OC(C)(O2)C(O)C(N(C)C)C1O` (stereo not given) has a growth inhibition (at 1.2 µM) of 2%, a growth inhibition (at 3.7 µM) of 19% and a growth inhibition (at 11.0 µM) of 68%. The growth inhibition (at 33.0 µM) was 97% (active) and the growth inhibition (at 100.0 µM) was 95% (active).
For `CCC(=O)OC1CCn2c1nc1c2C(=O)C(C)=C(N2CC2)C1=O` (stereo not given), the growth inhibition (at 1.2 µM) was 5%, the growth inhibition (at 3.7 µM) was 24% and the growth inhibition (at 11.0 µM) was -11%. The growth inhibition (at 33.0 µM) was -10% and the growth inhibition (at 100.0 µM) was 24%.
In the case of `OC1CCCC2CCC[N-]C12.OC1CCCC2CCC[N-]C12.[O]=[V][OH]` (stereo not given), the growth inhibition (at 1.2 µM) is reported as -25%, the growth inhibition (at 3.7 µM) is reported as 50% and the growth inhibition (at 11.0 µM) is reported as 79% (active). For the same molecule, the growth inhibition (at 33.0 µM) was 88% (active) and the growth inhibition (at 100.0 µM) was 95% (active).
For `CC(C)(C)c1cc([N+](=O)[O-])cc([N+](=O)[O-])c1O`, the growth inhibition (at 1.2 µM) was -38%, the growth inhibition (at 3.7 µM) was -33% and the growth inhibition (at 11.0 µM) was -4%. It also gave a growth inhibition (at 33.0 µM) of 10% and a growth inhibition (at 100.0 µM) of 42%.
With `CC[C@@]1(O)C(=O)OCc2c1cc1n(c2=O)Cc2cc3ccccc3nc2-1` the growth inhibition (at 1.2 µM) was -2%, the growth inhibition (at 3.7 µM) was 35% and the growth inhibition (at 11.0 µM) was 84% (active). The growth inhibition (at 33.0 µM) was 93% (active) and the growth inhibition (at 100.0 µM) was 93% (active).
`Nc1nc(-c2ccccc2)c(-c2ccccc2)[se]1` gave a growth inhibition (at 1.2 µM) of 0%, a growth inhibition (at 3.7 µM) of 2% and a growth inhibition (at 11.0 µM) of 0%. For the same molecule, the growth inhibition (at 33.0 µM) was 6% and the growth inhibition (at 100.0 µM) was 17%.
